{"source": "PubChem BioAssay (NCATS)", "note": "Records with an inconclusive call do not appear. Calls of active or inactive are those of the source. Calls come from the whole dose curve; as a rule, active = well fitted cell-killing curve with a large enough effect; inconclusive = small, poorly fitted or top-dose-only effect; inactive = flat fitted curve, though single readings scatter. % is set by controls: 0 for no effect and ±100 for the full control effect."}
{"assay": "qHTS assay to identify small molecule inhibitors of chordoma cells - UCH-2 (AID 1259356)", "settings": "UCH-2 chordoma viability, CellTiter-Glo ATP luminescence, 48 h; series mostly up to 46.1 µM; activity change, negative = inhibition: at the top concentration"}
{"smiles": "COc1ccc(C(=O)CC(=O)c2ccc(C(C)(C)C)cc2)cc1", "activity change, negative = inhibition": "3.35% (inactive)"}
{"smiles": "CCOC(=O)c1ccc(OC(=O)CCCCCN=C(N)N)cc1", "activity change, negative = inhibition": "-0.189% [at 20.6 µM] (inactive)"}
{"smiles": "CNCC[C@H](Oc1cccc2ccccc12)c1cccs1", "activity change, negative = inhibition": "5.93% (inactive)"}
{"smiles": "CN(C)CCc1c[nH]c2ccc(CS(=O)(=O)N3CCCC3)cc12", "activity change, negative = inhibition": "2.38% (inactive)"}
{"smiles": "NC(N)=NC(N)=NCCc1ccccc1", "Potency": "inactive"}
{"smiles": "CCC(C)(C)c1ccc(CC(C)CN2C[C@@H](C)O[C@@H](C)C2)cc1", "note": "(some centres not stated)", "activity change, negative = inhibition": "0.0293% (inactive)"}
{"smiles": "O=S(=O)(O)CCS", "activity change, negative = inhibition": "14% (inactive)"}
{"smiles": "CC(=O)[C@H]1CC[C@H]2[C@@H]3CC=C4C[C@@H](O)CC[C@]4(C)[C@H]3CC[C@]12C", "activity change, negative = inhibition": "17.9% (inactive)"}
{"smiles": "COC(=O)Nc1nc2ccc(Sc3ccccc3)cc2[nH]1", "activity change, negative = inhibition": "-17.4% [at 20.6 µM] (inactive)"}
{"smiles": "CC(C)(Sc1cc(C(C)(C)C)c(O)c(C(C)(C)C)c1)Sc1cc(C(C)(C)C)c(O)c(C(C)(C)C)c1", "activity change, negative = inhibition": "10.2% [at 20.6 µM] (inactive)"}
{"smiles": "CN(Cc1cc(Br)cc(Br)c1N)C1CCCCC1", "activity change, negative = inhibition": "4.12% (inactive)"}
{"smiles": "CCN(CC)CC#CCOC(=O)C(O)(c1ccccc1)C1CCCCC1", "note": "(configuration not stated)", "activity change, negative = inhibition": "6.26% (inactive)"}
{"smiles": "O=c1oc2c(O)c(O)cc3c(=O)oc4c(O)c(O)cc1c4c23", "activity change, negative = inhibition": "6.37% (inactive)"}
{"smiles": "COc1ncnc(NS(=O)(=O)c2ccc(N)cc2)c1OC", "activity change, negative = inhibition": "5.82% (inactive)"}
{"smiles": "N=C(N)c1ccc(OCCCCCOc2ccc(C(=N)N)cc2)cc1", "activity change, negative = inhibition": "-0.964% (inactive)"}
{"smiles": "CCN(C)C(=O)Oc1cccc([C@H](C)N(C)C)c1", "activity change, negative = inhibition": "3.53% (inactive)"}
{"smiles": "CC[C@H](NC(C)C)[C@H](O)c1ccc(O)c2[nH]c(=O)ccc12", "activity change, negative = inhibition": "-1.97% (inactive)"}
